Test results as given in PubChem BioAssay.
Values joined by “and” are separate entries in the source; they are usually repeats but may differ in a detail not shown here. Identical values can stand only once. Active and inactive are the calls of the source.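 How the source made its calls, unless noted: active means inhibition at or above 50% relative to wild type and mutant plate controls; inactive means inhibition below 50%.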

Legend:
[1] = inhibitors of TNFa-induced NFkB p65 translocation, primary screen, imaging, HUVEC, MLSMR starter and 10KST1 sets (AID 438;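 active means inhibition above 20% together with a positive visual image hit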;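 further: compound added about 3h40 before a 20 min TNFalpha stimulation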;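 on inhibition: signal is the nuclear over cytoplasmic p65 intensity ratio per well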); settings: HUVEC TNFa-induced p65 nuclear translocation; cell count: measured here: nuclei count (cytotoxicity indicator), at 2.08 µM; inhibition: at 2 µM, stronger effect = higher value, 0% TNFa-plus-vehicle, 100% no-TNFa wells
[2] = reduction of polyQ htt aggregates in cells – imaging, exon1htt(103Q)mCFP cells, high-content imaging, primary screen (AID 483;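 active means visual image review flags a hit and inhibition of aggregation exceeds 20%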;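 further: compound exposure lasted 3 days before fixation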;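 on nuclei count: percent of the per-plate median nuclei count of sample wells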); settings: exon1htt(103Q)mCFP cell line, aggregate imaging, at 2 µM; inhibition of aggregation: stronger effect = higher value; nuclei count: measured here: cell count, toxicity
[3] = endothelial E-selectin expression blockers – imaging, HUVEC, immunofluorescence, MLSMR starter and 10KST1 sets, primary screen (AID 487;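 active means visually confirmed hit in the image check and inhibition above 20%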;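 on inhibition: signal is fraction of cell area covered by stained E-selectin grains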;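 on nuclei count: 100% = median nuclei count of all wells on the same plate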); settings: HUVEC TNFalpha-induced E-selectin immunofluorescence imaging, at 2 µM; inhibition: stronger effect = higher value; nuclei count: measured here: cell number, toxicity
[4] = Primary imaging screen for DUSP6 inhibitors that restore phospho-Erk in transfected HeLa cells, chemical complementation (AID 609;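 active means compounds giving at least 50% inhibition in the cell-based MKP-3 phosphatase rescue imaging test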;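 on inhibition: phospho-Erk level distribution per well compared with pooled transfected vehicle control wells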); settings: HeLa MKP-3 transfected, phospho-Erk imaging KS statistic, at 10 µM, cells stimulated with TPA for 15 min
[5] = target: Dual specificity protein phosphatase 6 (Homo sapiens) (UniProt Q16828); assay: as above; settings: HeLa MKP-3 transfected, phospho-Erk imaging KS statistic; at 10 µM; stronger effect = higher value; cells stimulated with TPA for 15 min
Sequence of Dual specificity protein phosphatase 6 (Homo sapiens) (Q16828 whole entry, looked up): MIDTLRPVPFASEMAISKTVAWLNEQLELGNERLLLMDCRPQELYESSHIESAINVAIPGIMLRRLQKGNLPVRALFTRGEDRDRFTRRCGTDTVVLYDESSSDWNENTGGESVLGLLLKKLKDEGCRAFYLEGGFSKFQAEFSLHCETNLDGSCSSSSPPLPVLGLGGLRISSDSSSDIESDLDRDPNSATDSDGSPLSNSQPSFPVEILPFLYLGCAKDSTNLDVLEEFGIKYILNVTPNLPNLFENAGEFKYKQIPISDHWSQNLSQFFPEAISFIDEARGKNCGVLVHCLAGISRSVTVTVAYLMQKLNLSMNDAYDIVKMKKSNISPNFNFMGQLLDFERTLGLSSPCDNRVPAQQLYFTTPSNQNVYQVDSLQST

[6] = target: Voltage-gated potassium channel subunit beta-2 (Rattus norvegicus) (UniProt P62483); assay: inhibitors of rat Kvbeta2 reductase activity – biochemical, NADPH fluorescence, primary screen (AID 622;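 active means fluorescence slope higher than the sample average by over 3 SD, cut at about -0.22 in these data, passing the limit was not always enough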;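 further: slope of raw intensity against log time taken from 70 to 1610 s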); settings: recombinant KvBeta, 4-cyanobenzaldehyde reduction, at 10 µM, stronger effect = higher value
Sequence of Voltage-gated potassium channel subunit beta-2 (Rattus norvegicus) (P62483 whole entry, looked up): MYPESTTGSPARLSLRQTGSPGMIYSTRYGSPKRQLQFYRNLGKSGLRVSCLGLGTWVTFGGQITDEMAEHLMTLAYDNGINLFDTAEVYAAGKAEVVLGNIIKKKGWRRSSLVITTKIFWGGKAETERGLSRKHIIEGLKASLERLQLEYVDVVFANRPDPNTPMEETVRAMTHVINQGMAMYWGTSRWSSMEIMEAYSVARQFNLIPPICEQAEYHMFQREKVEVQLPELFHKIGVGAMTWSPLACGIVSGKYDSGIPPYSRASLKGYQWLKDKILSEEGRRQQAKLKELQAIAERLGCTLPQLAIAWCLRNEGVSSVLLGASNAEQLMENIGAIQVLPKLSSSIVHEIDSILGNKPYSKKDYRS

[7] = target: Voltage-gated potassium channel subunit beta-2 (Rattus norvegicus) (UniProt P62483); assay: enhancers of rat Kvbeta2 NADPH turnover – biochemical, NADPH fluorescence, primary screen (AID 623;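 active means NADPH fluorescence slope more negative than the mean of all samples by about 3 SD, 99.7% confidence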;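 further: fluorescence intensity change per second fitted from 20 to 320 s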); settings: Recombinant KvBeta, NADPH fluorescence decrease slope, 10 min; at 10 µM; stronger effect = lower value
[8] = target: Alpha-2C adrenergic receptor (Homo sapiens) (UniProt P18825); assay: compounds altering alpha2C-coupled GIRK flux – cell-based, HEK293 alpha2C/GIRK1/2, thallium flux, primary screen (AID 624;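 active means fluorescence slope after compound addition differing from the mean of all screened samples at 99.7% confidence, in either direction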;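 further: slope of fluorescence ratio to pre-addition baseline per second over 15 to 24 s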); settings: thallium flux BTC fluorescence, at 10 µM, actives lie on both sides
Sequence of Alpha-2C adrenergic receptor (Homo sapiens) (P18825 whole entry, looked up): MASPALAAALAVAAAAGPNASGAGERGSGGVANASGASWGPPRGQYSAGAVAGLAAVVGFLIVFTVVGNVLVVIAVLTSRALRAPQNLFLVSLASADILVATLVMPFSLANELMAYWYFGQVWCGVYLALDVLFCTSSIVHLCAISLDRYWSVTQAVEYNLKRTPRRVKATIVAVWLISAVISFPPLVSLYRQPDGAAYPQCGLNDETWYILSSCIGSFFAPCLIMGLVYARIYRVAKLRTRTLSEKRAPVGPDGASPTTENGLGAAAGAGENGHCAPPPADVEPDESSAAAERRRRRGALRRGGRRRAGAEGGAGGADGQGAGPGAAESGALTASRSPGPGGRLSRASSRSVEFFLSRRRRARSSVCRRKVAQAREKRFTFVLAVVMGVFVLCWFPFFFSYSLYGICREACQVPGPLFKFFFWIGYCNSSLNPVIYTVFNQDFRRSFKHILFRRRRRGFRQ

[9] = inhibitors of larval lipid processing in zebrafish, primary screen, whole organism, PED6 fluorescence, gall bladder and intestine (AID 686;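 active means a full or partial loss of lipid-probe fluorescence in the fish gall bladder, intestine or both, judged by eye; inactive means no fluorescence loss, or compound toxic to the fish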;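 further: larvae 5 to 7 days old with five fish per well; signal comes from phospholipase A2 cleavage of quenched PED6 carried via bile; overnight exposure to compound and PED6 before scoring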); settings: Zebrafish larvae PED6 lipid processing, fluorescence scoring; screened at 20 µM (by protocol)
[10] = loss of swimming-algae plug formation – whole organism, Chlamydomonas reinhardtii, WT vs cilia-less mutant, absorbance, 96-well, primary screen (AID 463189); settings: Chlamydomonas reinhardtii gravitaxis, OD600 absorbance, 2 days; at 10 µM; stronger effect = higher value;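 further: 0% = wild type cc124 cells in DMSO and 100% = ciliumless bld1 mutant cells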
[11] = blockers of RIG-like receptor reporter activation – cell-based, Sendai virus stimulus, luciferase, 10K MLSCN set, TLR/RLR signaling modifier project, primary screen (AID 602276;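 active means inhibition at or above 50% at 10 µM; inactive means inhibition below 50%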;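 further: firefly luciferase from ISG56 promoter only with Renilla not read in this screen; 0% = Sendai virus plus DMSO and 100% = medium plus DMSO without virus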); settings: HEK293 RL24 IRF3 luciferase reporter, at 10 µM, stronger effect = higher value
[12] = TLR3 IRF3 reporter activation blockers – cell-based, poly I:C stimulus, luciferase, 10K MLSCN set, primary screen (AID 602277;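 active means inhibition of the reporter signal at or above 50%; inactive means inhibition below 50%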); settings: HEK293-TLR3 RL24 IRF3 luciferase reporter, at 10 µM, stronger effect = higher value
[13] = measured here: cell density z-score
[14] = measured here: nuclear c-Myc green intensity z-score
[15] = measured here: nuclear pErk red intensity z-score, stronger effect = higher value

SMILES | cell count [1] | inhibition [1] | inhibition of aggregation [2] | nuclei count [2] [%] | inhibition [3] | nuclei count [3] [%] | z-score [4, 13] | z-score [4, 14] | z-score [4, 15] | inhibition [5] | fluorescence slope [6] | NADPH fluorescence slope [7] | slope [8] | outcome [9] | inhibition [10] | inhibition [11] | inhibition [12]
Oc1ccc(/C=C/c2cc(O)cc(O)c2)cc1 | 597 | 2.2% (inactive) | 6% (inactive) | 98.6 | -78% (inactive) | 118 | -1.5 | -0.867 | 1.21 | 14.6% (inactive) | -0.411 (inactive) | -0.000101 (inactive) | 0.00434 (inactive) | inactive | 3.52% (inactive) and 10.8% (inactive) | -39.2% (inactive) | -231% (inactive)
Cc1nn(C)cc1/C=N/O | 677 | -4.1% (inactive) | -2.1% (inactive) | 83.6 | -8.8% (inactive) | 140 | 0.232 | -1.13 | -0.23 | -1.12% (inactive) | -0.494 (inactive) | -0.000175 (inactive) | 0.00422 (inactive) | inactive | 7.83% (inactive) | 15.8% (inactive) | 19% (inactive)
N#C/C(=C\c1ccc(O)c(O)c1)C(=O)NCCCc1ccccc1 | 629 | 3.7% (inactive) | -14.6% (inactive) | 98.2 | -94.6% (inactive) | 131 | 1.89 | 0.253 | -0.466 | 16.8% (inactive) | -0.49 (inactive) | -5.4e-05 (inactive) | 0.00485 (inactive) | inactive | 2.27% (inactive) and -1.78% (inactive) | -14.9% (inactive) | -17.2% (inactive)
CCN(CCCCOC(=O)c1ccc(OC)c(OC)c1)C(C)Cc1ccc(OC)cc1 (stereo not given) | 635 | -4.8% (inactive) | -7.1% (inactive) | 96.1 | -106% (inactive) | 138 | 0.515 | -0.208 | -0.515 | 9.37% (inactive) | -0.488 (inactive) | -7.4e-05 (inactive) | 0.00442 (inactive) | inactive | 55.2% (active) | -44.7% (inactive) | 57.4% (active)
NC(=O)N1c2ccccc2C=Cc2ccccc21 | 639 | -4.6% (inactive) | -10.6% (inactive) | 110 | -55.6% (inactive) | 127 | -0.0512 | 0.625 | -1.48 | 15.3% (inactive) | -0.492 (inactive) | -4.6e-05 (inactive) | 0.00463 (inactive) | inactive | 5.34% (inactive) and 20.1% (inactive) | 7.49% (inactive) | 22.1% (inactive)
N=c1c(C(=O)NCc2ccccc2)cc2c(=O)n3ccccc3nc2n1Cc1ccco1 | 365 | -3.1% (inactive) | -10% (inactive) | 91.6 | -250% (inactive) | 133 | 0.674 | 0.212 | -1.53 | 9.39% (inactive) | -0.375 (inactive) | -4.7e-05 (inactive) | 0.00267 (inactive) | inactive | -4.74% (inactive) | -0.117% (inactive) | 19.6% (inactive)
C[C@]12CC[C@@H]3c4ccc(O)cc4CC[C@H]3[C@@H]1CCC2=O | 576 | -0.3% (inactive) | 3.1% (inactive) | 98 | -80.9% (inactive) | 120 | -8.47 | 2.04 | 2.06 | 17.3% (inactive) | -0.463 (inactive) | -3.3e-05 (inactive) | 0.00425 (inactive) | inactive | -0.014% (inactive) and 40.8% (inactive) | 8.21% (inactive) | 34.8% (inactive)
Cc1onc(-c2ccccc2)c1C(=O)N[C@@H]1C(=O)N2[C@@H]1SC(C)(C)[C@@H]2C(=O)O | 638 | -3.4% (inactive) | -5% (inactive) | 102 | -91.9% (inactive) | 126 | -0.0512 | -0.454 | 0.656 | 25.1% (inactive) | -0.532 (inactive) | -4.6e-05 (inactive) | 0.00473 (inactive) | inactive | -11.8% (inactive) | -2.42% (inactive) | 27.7% (inactive)
CC(Cc1ccc(O)c(O)c1)C(C)Cc1ccc(O)c(O)c1 (stereo not given) | 641 | 12.1% (inactive) | -17.2% (inactive) | 100 | -62.1% (inactive) | 127 | 0.848 | 0.39 | -0.226 | 16.8% (inactive) | -0.504 (inactive) | -8.3e-05 (inactive) | 0.00569 (inactive) | inactive | -9.23% (inactive) | 3.4% (inactive) | -2.88% (inactive)
CCCCOc1ccc(C(=O)CCN2CCCCC2)cc1 | 591 | -10.4% (inactive) | 4.2% (inactive) | 92.4 | -91.6% (inactive) | 114 | 0.144 | -0.213 | -1.06 | 7.39% (inactive) | -0.421 (inactive) | -5.1e-05 (inactive) | 0.00405 (inactive) | inactive | 61.3% (active) | 4.68% (inactive) | 21.9% (inactive)
